VDR inh = vitamin D3 receptor (human) inhibition | actives 0.93% (n = 400,000) | VDR-SRC2-3 peptide fluorescence polarization, 2 h | Potency, µM, without a hit: max response, negative = inhibition, most hits filed as inhibitors | P11473; also: % is scaled to controls: 0 for no effect and ±100 for the full control effect
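Compounds are added to VDR with labelled SRC2-3 coactivator peptide and held 2 h at room temperature. Inhibition of the VDR–peptide interaction is then read as a change in fluorescence polarization.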
PLK1 PBD inh = inhibitors of human PLK1 polo-box domain binding; Plk1 PBD binding of FITC phosphopeptide, fluorescence polarization; Potency, µM, for inactives: max response, negative = inhibition, hits mostly inhibitors; actives 2.8% (n = 360,000); AID 720504; also: series mostly up to about 57 µM; % is scaled to controls: 0 for no effect and ±100 for the full control effect; nearly all actives have a fitted effect of over 65% in size
Tb PFK block = blocks T. brucei phosphofructokinase. O15648. AID 485367. T. brucei PFK, ADP-Glo luminescence. Potency, µM (top dose mostly 57.5 µM), for the others: top-dose activity, negative = inhibition, actives largely listed as inhibitors. actives 0.17% (n = 330,000);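 also: 0% = uninhibited 1x PFK enzyme wells and -100% = no-enzyme wells; nearly all actives have a fitted effect of over 60% in size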
Target sequence (O15648 whole entry, looked up): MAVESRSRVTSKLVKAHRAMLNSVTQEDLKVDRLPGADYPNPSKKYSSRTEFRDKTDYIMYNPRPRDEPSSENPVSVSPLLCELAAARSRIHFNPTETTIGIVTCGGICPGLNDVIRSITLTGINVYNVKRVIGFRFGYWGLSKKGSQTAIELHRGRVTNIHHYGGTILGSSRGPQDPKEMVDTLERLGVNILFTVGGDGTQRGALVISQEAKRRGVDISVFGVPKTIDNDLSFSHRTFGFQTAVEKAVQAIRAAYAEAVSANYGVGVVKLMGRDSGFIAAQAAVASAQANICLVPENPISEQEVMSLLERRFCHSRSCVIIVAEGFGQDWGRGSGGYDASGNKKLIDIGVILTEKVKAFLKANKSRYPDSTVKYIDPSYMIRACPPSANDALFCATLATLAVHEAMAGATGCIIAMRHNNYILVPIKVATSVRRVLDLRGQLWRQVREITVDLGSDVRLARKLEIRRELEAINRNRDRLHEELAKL
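ADP-Glo luminescence quantified ADP after 45 min at room temperature, with 1.25 nM T. brucei PFK, 0.1 mM ATP and 0.5 mM fructose-6-phosphate in pH 8.0 TEA buffer. qHTS titrations up to 57 µM; curves classified by quality.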
BRCA1 expr up = BRCA1 expression activation. actives 1.1% (n = 380,000). MCF7-BRCA1-FFLuc reporter, luminescence, 48 h; response scale: scaled: vehicle 0%, 10 µM genistein 100%. Potency, µM (titrated, usually from 46.1 µM), without a hit: at the highest dose activation, actives largely listed as activators; also: nearly all actives have a fitted effect of over 80% in size
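Quantitative HTS in MCF7 cells stably reporting BRCA1 expression via firefly luciferase. Compound treatment lasts 48 h at 37 °C in phenol-red free MEM. Activation is expressed relative to genistein at 10 microM and DMSO.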
* marks the source's active call; other numbers are inactive results. An excerpt weighted towards active compounds, which were near 3.9% of everything screened. Calls follow the shape of the dose curve; as a rule, active = well fitted curve in the direction sought with a large enough effect; inconclusive = small, poorly fitted or top-dose-only effect, or another doubt; inactive = no such curve, though single readings can be large; an effect the other way counts as inactive or inconclusive. Potency is read from the fitted curve at half-maximal effect.

`CCc1nc2ccc(C(=O)NCCCn3ccnc3)cn2c1N(C)C(=O)c1cccc(OC)c1` gave PLK1 PBD inh 0.8% and BRCA1 expr up 9.1%.
For N#C/C(=C\c1coc2ccccc2c1=O)C(N)=S the results were VDR inh inconclusive, PLK1 PBD inh 11.9µM*, Tb PFK block -16.5% and BRCA1 expr up 1.2%.
For CCOc1ccc(CNC(=O)C2CCN(C(=O)N3CC(CC)Oc4ccccc43)CC2)cc1 (centres undefined) the results were VDR inh 2.3%.
COc1cc(Cl)c(C)cc1NC(=S)NN was read as VDR inh 5.1%, PLK1 PBD inh 26.7µM*, Tb PFK block -23.4% and BRCA1 expr up -24.8%.
`CCOc1ccccc1CNc1ccc(O)cc1` gave VDR inh 39.8µM*, PLK1 PBD inh inconclusive, Tb PFK block -12.2% and BRCA1 expr up -58.9%.
O=C(c1ccc(OCC2CCCO2)cc1)N1CCc2ccccc2C1 (centres undefined) was read as VDR inh -11.8%, PLK1 PBD inh -7.2%, Tb PFK block 2.0% and BRCA1 expr up 11.2µM*.
CCOc1cc(/C=N/Nc2nc(-c3cccs3)c(NC(C)=O)s2)ccc1O was read as VDR inh 35.5µM*, PLK1 PBD inh 26.7µM*, Tb PFK block -14.6% and BRCA1 expr up -16.5%.
Screening Cc1ccc(-c2csc(NC(=O)Cc3ccc(F)cc3)n2)o1 returned VDR inh inconclusive, PLK1 PBD inh 23.8µM*, Tb PFK block -29.8% and BRCA1 expr up 29.4%.
`O=C(CN(c1cccc(Cl)c1)S(=O)(=O)c1ccc(Cl)cc1)N1CCc2ccccc2C1` gave VDR inh -20.2%, PLK1 PBD inh -2.0%, Tb PFK block 1.7% and BRCA1 expr up -15.0%.
For CN(C)Cc1cc(C(C)(C)C)c(O)c(C(C)(C)C)c1 the results were VDR inh -1.3%, PLK1 PBD inh 10.6µM*, Tb PFK block -1.0% and BRCA1 expr up 1.0%.
CCOC(=O)c1c(C)[nH]c(C(=O)OC(C(=O)N(C)C)c2ccccc2)c1C (centres undefined) was read as BRCA1 expr up -5.5%.
For Nc1ccc(C(=O)OCc2nc3c(ccc4ccccc43)[nH]2)cc1 the results were VDR inh -14.3%, PLK1 PBD inh -7.1%, Tb PFK block 5.0% and BRCA1 expr up 7.08µM*.
`NC(=S)N/N=C/c1ccc(-c2ccccc2)o1` gave VDR inh -18.7%, PLK1 PBD inh -9.5%, Tb PFK block 0.8% and BRCA1 expr up 38.8%.
For O=C(NNc1nc2c(F)cccc2s1)c1cc(=O)c2ccccc2o1 the results were VDR inh inconclusive, PLK1 PBD inh -4.7%, Tb PFK block 11.6% and BRCA1 expr up 0.0%.
`COCCCNC(=O)CC1C[C@H](C(=O)N2CCCCC2)[C@@]2(CCc3ccccc3)c3[nH]c4ccc(OC)cc4c3CCN2C1=O` (some centres undefined) gave VDR inh -26.5%, PLK1 PBD inh inconclusive, Tb PFK block -1.6% and BRCA1 expr up 0.9%.
CC(C)CC(=O)NC(=S)Nc1ccc(S(=O)(=O)N2CCCC2)cc1 was read as VDR inh -19.1%, PLK1 PBD inh 23.8µM*, Tb PFK block 0.4% and BRCA1 expr up -14.1%.
For O=C1OC2(c3ccc(O)cc3Oc3cc(O)ccc32)c2ccccc21 the results were VDR inh -1.1%.
O=C(/C=C/c1ccccc1)NC(NC(=S)Nc1ccc(Cl)cc1Cl)C(Cl)(Cl)Cl (centres undefined) was read as VDR inh inconclusive, PLK1 PBD inh 13.4µM*, Tb PFK block 0.0% and BRCA1 expr up -72.5%.
For N#Cc1cnc(Sc2ccccc2)nc1 the results were VDR inh inconclusive, PLK1 PBD inh 29.9µM*, Tb PFK block 1.3% and BRCA1 expr up -18.1%.
CCCCn1nc(C(=O)N(C)CC(=O)Nc2ccc(F)c(F)c2F)ccc1=O was read as VDR inh -15.9%, PLK1 PBD inh -1.5%, Tb PFK block -2.4% and BRCA1 expr up -7.9%.
For CCOC1=NN(c2ncc(C(F)(F)F)cc2Cl)C(=O)C1 the results were VDR inh -14.7%, PLK1 PBD inh 23.8µM*, Tb PFK block -4.5% and BRCA1 expr up -5.5%.
Screening CCOc1ccc(NC(=O)c2ccc3c(c2)S(=O)(=O)N=C2CCCCCN23)cc1 returned PLK1 PBD inh -2.7% and BRCA1 expr up -2.6%.
Screening Nc1cccc(C(=O)OCC(=O)c2ccccc2)c1 returned VDR inh 3.8%, PLK1 PBD inh 6.0%, Tb PFK block -3.2% and BRCA1 expr up 7.94µM*.
`COc1cc(OC)c(NC(=O)C(c2ccccc2)N2Cc3ccccc3C2=O)cc1Cl` (centres undefined) gave VDR inh 24.8%.
